This is a sample that favours compounds with a hit; in the whole collection about 3.6% have one here.
PHOSPHO1 block: PubChem AID 1565; recombinant PHOSPHO1, absorbance phosphatase assay; inhibition, % at 13.3 µM; 290,000 tested, 1.1% active; in the data active = inhibition above about 60%
Target sequence (Q8TCT1 whole entry, looked up): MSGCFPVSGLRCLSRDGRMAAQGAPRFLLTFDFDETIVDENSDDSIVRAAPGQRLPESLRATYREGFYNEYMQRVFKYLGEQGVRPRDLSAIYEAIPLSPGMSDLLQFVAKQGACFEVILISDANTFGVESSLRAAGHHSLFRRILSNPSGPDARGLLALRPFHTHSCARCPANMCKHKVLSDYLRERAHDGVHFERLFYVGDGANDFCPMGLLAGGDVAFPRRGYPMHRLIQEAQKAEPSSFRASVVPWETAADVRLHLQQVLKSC
APOBEC3G inh: APOBEC3G DNA deaminase inhibitors, primary screen, biochemical, fluorescence, single-stranded DNA substrate, uHTS; inhibition, % at 20 µM; recombinant A3G, ssDNA deamination FAM/TAMRA fluorescence; 330,000 tested, 0.28% active; DNA dC->dU-editing enzyme APOBEC-3G (Homo sapiens), Q9HC16;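 active = inhibition of at least 40% at 20 µM, with no more than 30% in the related APOBEC3A deaminase screen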
esBAF inh: Bmi1 luciferase reporter increase in mESCs, primary screen, esBAF inhibitor project, mouse ES cells, Bmi1 luciferase knock-in, single point. 24 h; 100% = twice the neutral-well signal. reporter increase, % at 12.5 µM. 350,000 tested, 2% active. AID 602393, 2012; in the data active = activation above about 40%; inconclusive = no clear call, values can overlap the other calls;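 also: a rise in the Bmi1 reporter signal indicates esBAF inhibition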
Wnt bcat act: Wnt/beta-catenin pathway activators, primary screen, cell-based, plate reader, single point | Wnt/beta-catenin reporter cell assay, activator | activation, % at 9.35 µM | 300,000 tested, 1.2% active | AID 743398, 2014; in the data active = activation above about 30%, passing the limit was not always enough; inconclusive = no clear call, values can overlap the other calls
MITF TRPM1 HTS: activators of MITF-driven TRPM1 promoter reporter, primary screen, cell-based, SK-MEL-5, luciferase, single point; SK-MEL-5 TRPM1-promoter luciferase, 24 h; % of positive control, neutral wells = 0; activation, % at 12.5 µM; 300,000 tested, 0.75% active;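 active = mean activation of at least 80% with every replicate also reaching 80%; inconclusive = mean reaches 80% but some replicate falls short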
APOBEC3A inh: APOBEC3A ssDNA deaminase inhibitors, primary screen, selectivity assay for APOBEC3G inhibitor project, biochemical, FAM/TAMRA oligo cleavage fluorescence. recombinant A3A, FAM/TAMRA ssDNA deamination fluorescence. inhibition, % at 20 µM. 330,000 tested, 0.41% active. AID 493011, 2011;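 active = at least 40% inhibition at 20 µM here, with at most 30% in a related deaminase screen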
Target sequence (P31941 whole entry, looked up): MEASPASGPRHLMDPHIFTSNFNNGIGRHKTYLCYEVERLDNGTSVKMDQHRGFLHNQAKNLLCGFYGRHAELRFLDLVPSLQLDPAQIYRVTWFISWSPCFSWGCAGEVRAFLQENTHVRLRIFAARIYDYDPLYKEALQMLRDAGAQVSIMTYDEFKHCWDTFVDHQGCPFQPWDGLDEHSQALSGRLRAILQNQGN
Large screens that a line does not name were inactive.

Cc1ccc(N(Cc2ccccc2)C(=O)c2cccc(S(=O)(=O)N3CC(C)OC(C)C3)c2)cc1 (stereo not drawn)	esBAF inh 63.8 (no result: PHOSPHO1 block)
CCSc1nsc(NC(=O)Nc2ccccc2Cl)n1	esBAF inh 41 (no result: PHOSPHO1 block, APOBEC3G inh, MITF TRPM1 HTS, APOBEC3A inh)
COc1ccc(/C=C/C(=O)C2C(=O)C=C(C)OC2=O)cc1O (stereo not drawn)	esBAF inh 51, Wnt bcat act 35
CC(C)NC(=O)Nc1ccc2c(c1)CC(=O)N([C@@H](C)CO)C[C@H](C)[C@H](CN(C)CC1CCCCC1)O2	none (no result: PHOSPHO1 block, APOBEC3G inh, Wnt bcat act, MITF TRPM1 HTS, APOBEC3A inh)
C[C@@H]1CCCCO[C@@H](CN(C)C(=O)c2ccncc2)[C@H](C)CN([C@@H](C)CO)C(=O)c2cc(NS(=O)(=O)c3ccc(Cl)cc3)ccc2O1	none (no result: PHOSPHO1 block, APOBEC3G inh, Wnt bcat act, MITF TRPM1 HTS, APOBEC3A inh)
CC(=O)c1ccc(N/C=C\C(=O)c2ccc(C)cc2)cc1	Wnt bcat act 66, MITF TRPM1 HTS 93 (no result: esBAF inh)
CO[C@H]1CN(C)C(=O)c2ccc(NC(=O)Nc3cccc(F)c3)cc2OC[C@H](C)NC[C@H]1C	none (no result: PHOSPHO1 block, APOBEC3G inh, Wnt bcat act, MITF TRPM1 HTS, APOBEC3A inh)
O=C(NC1CCCCC1)c1cc(-c2cccs2)on1	esBAF inh 45, Wnt bcat act 37, MITF TRPM1 HTS inconclusive
Cc1nc2c3cnn(-c4ccc(C)c(C)c4)c3ncn2n1	MITF TRPM1 HTS 87 (no result: esBAF inh, Wnt bcat act)
Cc1c(NC(=O)c2cc(-c3ccc(Cl)c(Cl)c3)on2)c(=O)n(-c2ccccc2)n1C	none
Cc1ccccc1S(=O)(=O)NCC[C@H]1CC[C@H](NC(=O)C2CCOCC2)[C@@H](CO)O1	none (no result: PHOSPHO1 block, APOBEC3G inh, Wnt bcat act, MITF TRPM1 HTS, APOBEC3A inh)
COC(=O)Cn1c(O)c(N=NC(=O)CNC(=O)c2ccncc2)c2ccccc21	PHOSPHO1 block 64
CC1Cc2nc(SCC(=O)NCc3ccccc3)n(Cc3ccccc3)c(=O)c2S1 (stereo not drawn)	none
Cc1ccc(OCC(=O)Nc2ccc3c(c2)OCO3)c(C)c1	MITF TRPM1 HTS 88.5 (no result: esBAF inh)
O=C(c1cc(-c2ccc(Cl)cc2Cl)on1)N1CCCC1	none
COc1ccccc1NC(=O)c1oc2ccccc2c1C	esBAF inh 47 (no result: PHOSPHO1 block, APOBEC3G inh, Wnt bcat act, MITF TRPM1 HTS, APOBEC3A inh)
CCC(=O)Nc1ccc2c(c1)OC[C@H](C)N(C(C)=O)C[C@@H](C)[C@@H](OC)CN(C)C2=O	none (no result: PHOSPHO1 block, APOBEC3G inh, Wnt bcat act, MITF TRPM1 HTS, APOBEC3A inh)
O=C(c1ccc(-c2ccccc2Cl)s1)N1CCOCC1	MITF TRPM1 HTS 91.6 (no result: PHOSPHO1 block, esBAF inh)
NNC(=O)c1ccc(COc2ccc3ccccc3c2)cc1	Wnt bcat act 33.0 (no result: esBAF inh)
CCn1c(-c2ccc(C(C)(C)C)cc2)n[nH]c1=S	none (no result: Wnt bcat act)
CC(=O)c1sc(NC(=O)COc2ccc(Cl)cc2C)nc1C	none (no result: esBAF inh)
O=Cc1c(OCc2ccccc2)ccc2ccccc12	esBAF inh 100.5
COc1cc2nc3c4ccccc4n(CC#N)c3nc2cc1OC	none (no result: esBAF inh, Wnt bcat act, MITF TRPM1 HTS)
COc1ccc(C(=O)Nc2nnc(-c3ccccc3)s2)cc1	esBAF inh 46.6
Cc1ccc(CSc2nnc(-c3cccc4ccccc34)o2)cc1	none (no result: PHOSPHO1 block)
Cc1noc(C)c1NC(=O)Nc1cccc2c1O[C@H](CN(C)C(=O)Nc1ccc3c(c1)OCO3)[C@H](C)CN([C@H](C)CO)C2=O	none (no result: PHOSPHO1 block, APOBEC3G inh, Wnt bcat act, MITF TRPM1 HTS, APOBEC3A inh)
Cc1ccc(NC(=O)c2ccc(OCC3CCCO3)cc2)c(C)c1 (stereo not drawn)	none (no result: esBAF inh, Wnt bcat act)
CC(=O)Nc1ccc(C(=O)NNC(=O)c2ccc(Cl)cc2)cc1	none (no result: MITF TRPM1 HTS)
O=c1c2ccccc2oc2cc(NCCCN3CCOCC3)ccc12	esBAF inh 43, Wnt bcat act 44, MITF TRPM1 HTS 106
Cc1ccc(NC(=O)CCc2c(C)nn(-c3ccc(N4CCOCC4)nn3)c2C)cc1F	esBAF inh 52.6
CC(C)NC(=O)N[C@H]1CC[C@H](CCn2cc(-c3ccc(F)cc3)nn2)O[C@H]1CO	none (no result: PHOSPHO1 block, APOBEC3G inh, Wnt bcat act, MITF TRPM1 HTS, APOBEC3A inh)
O=C(CC1C(=O)NCCN1Cc1ccc(F)cc1)NC1CCCCCCC1 (stereo not drawn)	PHOSPHO1 block 65
COc1ccc(OC(=O)c2c(C)nn(-c3ccccc3)c2C)cc1	esBAF inh 71.3
CCc1nc(NCc2ccccn2)c2oc3ccccc3c2n1	none (no result: Wnt bcat act)
